# This is one part of a sample in which the strongest signals are shown more often than they occur.
# What was measured:
# Test in all cases: glycan array binding signal (z-score within array); higher = stronger binding
# Settings in all cases: glycan notation: IUPAC condensed, linker removed
# Fuc(a1-2)Gal = molecular target: Fuc(a1-2)Gal
# Method in brief: (§1)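 Glycan array data came from 3228 arrays in the Consortium for Functional Glycomics database, and only arrays with an available protein sequence were kept. Glycan names were put into IUPAC-condensed notation, and columns mapping to the same glycan were averaged. The binding signal is a within-array Z-score, averaged across arrays of one protein sequence run at different concentrations or buffers and across linkers. A negative Z-score can be read as non-binding.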
# [1] = molecular target: Fuc(a1-2)Gal(b1-3)GlcNAc(b1-2)Man(a1-3)[Fuc(a1-2)Gal(b1-3)GlcNAc(b1-2)Man(a1-6)]Man(b1-4)GlcNAc(b1-4)GlcNAc
# Method in brief: as §1
# [2] = molecular target: Fuc(a1-2)Gal(b1-3)GlcNAc(b1-3)[Neu5Ac(a2-6)Gal(b1-4)GlcNAc(b1-6)]Gal(b1-4)Glc
# Method in brief: as §1
# Fuc(a1-2)Gal(b1-4)Glc6S = molecular target: Fuc(a1-2)Gal(b1-4)Glc6S
# Method in brief: as §1
# Fuc(a1-2)Gal(b1-4)GlcNAc = molecular target: Fuc(a1-2)Gal(b1-4)GlcNAc
# Method in brief: as §1
# Fuc(a1-2)[Gal(a1-3)]Gal = molecular target: Fuc(a1-2)[Gal(a1-3)]Gal
# Method in brief: as §1
# [3] = molecular target: Fuc(a1-2)[Gal(a1-3)]Gal(b1-3)GlcNAc(b1-2)Man(a1-3)[Fuc(a1-2)[Gal(a1-3)]Gal(b1-3)GlcNAc(b1-2)Man(a1-6)]Man(b1-4)GlcNAc(b1-4)[Fuc(a1-6)]GlcNAc
# Method in brief: as §1
# [4] = molecular target: Fuc(a1-2)[Gal(a1-3)]Gal(b1-4)GlcNAc
# Method in brief: as §1
# [5] = molecular target: Fuc(a1-2)[GalNAc(a1-3)]Gal(b1-4)GlcNAc(b1-2)Man(a1-3)[Fuc(a1-2)[GalNAc(a1-3)]Gal(b1-4)GlcNAc(b1-2)Man(a1-6)]Man(b1-4)GlcNAc(b1-4)GlcNAc
# Method in brief: as §1
# [6] = molecular target: Fuc(a1-2)[GalNAc(b1-3)]Gal
# Method in brief: as §1
# [7] = molecular target: Fuc(a1-3)[Gal(b1-4)]Glc6S
# Method in brief: as §1
# [8] = molecular target: Fuc(a1-3)[Gal(b1-4)]GlcNAc(b1-3)Gal(b1-3)[Fuc(a1-4)]GlcNAc
# Method in brief: as §1
# Fuc(a1-4)GlcNAc = molecular target: Fuc(a1-4)GlcNAc
# Method in brief: as §1
# [9] = molecular target: Gal(a1-3)Gal(b1-4)GlcNAc(b1-2)Man(a1-3)[Gal(a1-3)Gal(b1-4)GlcNAc(b1-2)Man(a1-6)]Man(b1-4)GlcNAc(b1-4)GlcNAc
# Method in brief: as §1
# Gal(a1-3)GalNAc = molecular target: Gal(a1-3)GalNAc
# Method in brief: as §1
# [10] = molecular target: Gal(a1-4)Gal(b1-3)GlcNAc(b1-2)Man(a1-3)[Gal(a1-4)Gal(b1-3)GlcNAc(b1-2)Man(a1-6)]Man(b1-4)GlcNAc(b1-4)GlcNAc
# Method in brief: as §1
# Gal(a1-4)Gal(b1-4)GlcNAc = molecular target: Gal(a1-4)Gal(b1-4)GlcNAc
# Method in brief: as §1
# [11] = molecular target: Gal(a1-4)Gal(b1-4)GlcNAc(b1-2)Man(a1-3)[Gal(a1-4)Gal(b1-4)GlcNAc(b1-2)Man(a1-6)]Man(b1-4)GlcNAc(b1-4)GlcNAc
# Method in brief: as §1
# Gal(a1-4)GlcNAc = molecular target: Gal(a1-4)GlcNAc
# Method in brief: as §1
# [12] = molecular target: Gal(b1-3)GlcNAc(b1-2)Man(a1-3)[Gal(b1-3)GlcNAc(b1-2)Man(a1-6)]Man(b1-4)GlcNAc(b1-4)GlcNAc
# Method in brief: as §1
# [13] = molecular target: Gal(b1-3)GlcNAc(b1-2)Man(a1-3)[Gal(b1-3)GlcNAc(b1-2)Man(a1-6)]Man(b1-4)GlcNAc(b1-4)[Fuc(a1-6)]GlcNAc
# Method in brief: as §1
# [14] = molecular target: Gal(b1-3)GlcNAc(b1-2)Man(a1-3)[GlcNAc(b1-4)][Gal(b1-3)GlcNAc(b1-2)Man(a1-6)]Man(b1-4)GlcNAc(b1-4)GlcNAc
# Method in brief: as §1
# [15] = molecular target: Gal(b1-3)GlcNAc(b1-2)[Gal(b1-3)GlcNAc(b1-6)]Man(a1-6)[Gal(b1-3)GlcNAc(b1-2)Man(a1-3)]Man(b1-4)GlcNAc(b1-4)GlcNAc
# Method in brief: as §1
# [16] = molecular target: Gal(b1-3)GlcNAc(b1-3)Gal(b1-3)GlcNAc
# Method in brief: as §1
# [17] = molecular target: Gal(b1-3)[Fuc(a1-4)]GlcNAc(b1-3)Gal(b1-4)[Fuc(a1-3)]GlcNAc
# Method in brief: as §1
# [18] = molecular target: Gal(b1-4)GlcNAc(a1-6)Gal(b1-4)GlcNAc
# Method in brief: as §1
# [19] = molecular target: Gal(b1-4)GlcNAc(b1-2)Man(a1-3)Man(b1-4)GlcNAc(b1-4)GlcNAc
# Method in brief: as §1
# [20] = molecular target: Gal(b1-4)GlcNAc(b1-2)Man(a1-3)[GlcNAc(b1-2)Man(a1-6)]Man(b1-4)GlcNAc(b1-4)GlcNAc
# Method in brief: as §1
# [21] = molecular target: Gal(b1-4)GlcNAc(b1-3)Gal(b1-4)GlcNAc(b1-2)Man(a1-3)[Gal(b1-4)GlcNAc(b1-3)Gal(b1-4)GlcNAc(b1-2)Man(a1-6)]Man(b1-4)GlcNAc(b1-4)[Fuc(a1-6)]GlcNAc
# Method in brief: as §1
# [22] = molecular target: Gal(b1-4)GlcNAc(b1-3)Gal(b1-4)GlcNAc(b1-3)Gal(b1-4)GlcNAc(b1-3)Gal(b1-4)GlcNAc(b1-2)[Gal(b1-4)GlcNAc(b1-3)Gal(b1-4)GlcNAc(b1-3)Gal(b1-4)GlcNAc(b1-3)Gal(b1-4)GlcNAc(b1-6)]Man(a1-6)[Gal(b1-4)GlcNAc(b1-3)Gal(b1-4)GlcNAc(b1-3)Gal(b1-4)GlcNAc(b1-3)Gal(b1-4)GlcNAc(b1-2)Man(a1-3)]Man(b1-4)GlcNAc(b1-4)[Fuc(a1-6)]GlcNAc
# Method in brief: as §1
# [23] = molecular target: Gal(b1-4)GlcNAc(b1-3)Gal(b1-4)GlcNAc(b1-3)Gal(b1-4)GlcNAc(b1-3)Gal(b1-4)GlcNAc(b1-3)Gal(b1-4)GlcNAc(b1-3)Gal(b1-4)GlcNAc(b1-2)Man(a1-3)[Gal(b1-4)GlcNAc(b1-3)Gal(b1-4)GlcNAc(b1-3)Gal(b1-4)GlcNAc(b1-3)Gal(b1-4)GlcNAc(b1-3)Gal(b1-4)GlcNAc(b1-3)Gal(b1-4)GlcNAc(b1-2)Man(a1-6)]Man(b1-4)GlcNAc(b1-4)GlcNAc
# Method in brief: as §1
# [24] = molecular target: Gal(b1-4)GlcNAc(b1-6)GalNAc
# Method in brief: as §1
# [25] = molecular target: Gal(b1-4)GlcNAc(b1-6)[Gal(b1-3)]GalNAc
# Method in brief: as §1
binder,measurement,setting,value
RBMC1 (Vibrio cholerae) (protein) QQSQRVVTADNLMYLRSGFAIDAIGTTVNNLVGGPVQGTNGGVLRAPIALDQLQSVEVTSGLYNWGGYHIVAIKFTMKDGSSVLLGSTHYASNKKVETYTVPQGKRIKQINVWTGGWLVEGFQFVY,glycan array binding signal (z-score),Fuc(a1-2)Gal,-0.366
same,glycan array binding signal (z-score),[1],1.37
same,glycan array binding signal (z-score),[2],-0.436
same,glycan array binding signal (z-score),Fuc(a1-2)Gal(b1-4)Glc6S,-0.119
same,glycan array binding signal (z-score),Fuc(a1-2)Gal(b1-4)GlcNAc,-0.362
same,glycan array binding signal (z-score),Fuc(a1-2)[Gal(a1-3)]Gal,-0.15
same,glycan array binding signal (z-score),[3],-0.324
same,glycan array binding signal (z-score),[4],-0.311
same,glycan array binding signal (z-score),[5],0.123
same,glycan array binding signal (z-score),[6],-0.299
same,glycan array binding signal (z-score),[7],-0.164
same,glycan array binding signal (z-score),[8],-0.378
same,glycan array binding signal (z-score),Fuc(a1-4)GlcNAc,-0.041
same,glycan array binding signal (z-score),[9],2.77
same,glycan array binding signal (z-score),Gal(a1-3)GalNAc,-0.237
same,glycan array binding signal (z-score),[10],1.41
same,glycan array binding signal (z-score),Gal(a1-4)Gal(b1-4)GlcNAc,-0.178
same,glycan array binding signal (z-score),[11],3.8
same,glycan array binding signal (z-score),Gal(a1-4)GlcNAc,-0.353
same,glycan array binding signal (z-score),[12],2.48
same,glycan array binding signal (z-score),[13],0.912
same,glycan array binding signal (z-score),[14],-0.049
same,glycan array binding signal (z-score),[15],-0.266
same,glycan array binding signal (z-score),[16],-0.311
same,glycan array binding signal (z-score),[17],-0.3
same,glycan array binding signal (z-score),[18],-0.36
same,glycan array binding signal (z-score),[19],-0.354
same,glycan array binding signal (z-score),[20],1.72
same,glycan array binding signal (z-score),[21],2.64
same,glycan array binding signal (z-score),[22],-0.194
same,glycan array binding signal (z-score),[23],0.712
same,glycan array binding signal (z-score),[24],-0.186
same,glycan array binding signal (z-score),[25],0.163
